Assay outcomes deposited in PubChem by several laboratories.
In the library only some 1.6% were active in any assay of this set; here they are far more common.
3CLpro inhibitor: SARS-CoV 3CLpro protease inhibitors, primary screen, biochemical, quenched FRET; AID 1706, 2009; Replicase polyprotein 1ab (Severe acute respiratory syndrome coronavirus), P0C6X7; 290,000 compounds, 0.14% hits; recombinant SARS-CoV 3CLpro, quenched FRET peptide cleavage; inhibition, % at 6 µM; in the data active = inhibition above about 12%
Vc quorum ag: inducers of Vibrio cholerae quorum light production without autoinducers, primary screen, BH1578 luxS cqsA deficient, single point; V. cholerae BH1578 lux reporter, luminescence, 6 h; activation, % at 18.7 µM; 350,000 compounds, 0.16% hits; AID 588436, 2011; in the data active = activation mostly above about 9.7%, no sharp cut-off; inconclusive = no clear call, values can overlap the other calls; inactive = mostly below about 3.7%
PfHsp40 rescue: rescue of yeast from PfHsp40 toxicity, primary screen, S. cerevisiae, ATP luminescence. S. cerevisiae expressing PfHsp40, growth rescue. growth rescue, % at 12.5 µM. 340,000 compounds, 0.68% hits; in the data active = growth rescue above about 28%, passing the limit was not always enough; inconclusive = no clear call, values can overlap the other calls;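 also: yeast W303a lacking pdr1 and pdr3 grown in galactose medium; growth measured after three days at 30 °C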
PrPC surface inh: inhibitors of human cell surface prion protein PrPC, primary screen, cell-based, TR-FRET. AID 720596, 2013. TR-FRET read-out. inhibition, % at 13.8 µM. 370,000 compounds, 0.43% hits. Major prion protein (Homo sapiens), P04156; in the data active = inhibition above about 24%; also: 0% = median of the test wells and 100% = reference compound wells
SSB-PriA inh: inhibitors of Klebsiella pneumoniae PriA binding to SSB C-terminal tail, primary screen, biochemical, AlphaScreen. inhibition, % at 33 µM. AlphaScreen SSBct-PriA binding, biotinylated peptide. PriA–SSB C-terminal tail interaction (Klebsiella pneumoniae). 430,000 compounds, 0.6% hits; in the data active = inhibition mostly above about 37%, no sharp cut-off; inactive = mostly below about 20%;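 also: plate controls were negative control peptide for no effect and reference peptide for full effect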
PrP UTR inh: inhibition of PrP 5' UTR reporter expression; cell-based PrP 5' UTR mRNA reporter, plate reader; inhibition, % (no concentration beside the values); 340,000 compounds, 0.35% hits; in the data active = inhibition above about 52%; also: 0 = median of the neutral control wells
PrP UTR cherry: prion 5' UTR mRNA inhibition, cherry-pick retest; shares compounds with PrP UTR inh; cell-based prion protein 5' UTR reporter, plate reader; inhibition, % at 2.5 µM; 1,100 compounds, 48% hits; in the data active = inhibition above about 54%; inconclusive = no clear call, values can overlap the other calls
* = called active by the depositor; i = inactive; ? = inconclusive; nt = no result given.

SMILES | 3CLpro inhibitor | Vc quorum ag | PfHsp40 rescue | PrPC surface inh | SSB-PriA inh | PrP UTR inh | PrP UTR cherry
Cc1cc(C)nc(OC2CCC(NC(=O)c3ccc[nH]c3=O)CC2)n1 (stereo unspecified) | nt | nt | nt | nt | -15 | nt | nt
CCCCCN1C=CC(=C2C(=O)c3ccccc3C2=O)C=C1 | 0 | 2 | 0 | -12 | 2 | 89* | 89*
CCC(=O)NC(=S)NNC(=O)c1ccc(OC)cc1 | 5 | -1 | 6 | 2 | 1 | -1 | nt
C[C@@H]1O[C@@H](O[C@@H]2C=C3CCC4C(CC[C@]5(C)[C@@H](c6ccc(=O)oc6)CC[C@]45O)[C@@]3(C)CC2)[C@H](O)[C@H](O)[C@H]1O (stereo partly specified) | nt | 6 | -1 | -6 | 6 | 94* | 94*
COc1ccc(OC(=O)C(C)N2C(=O)c3ccccc3C2=O)cc1 (stereo unspecified) | -1 | -1 | 0 | 9 | -10 | -32 | nt
Cc1cc(NC(=O)CSc2nnc(-c3ccco3)n2C)no1 | nt | i | -1 | -5 | -11 | 88* | 7
CCN1C(=O)CC(N2CCC(C(=O)OC)CC2)C1=O (stereo unspecified) | 0 | i | 8 | -4 | -15 | -24 | nt
O=S(=O)(c1cccc(Cl)c1)c1nnn2c1nc(Nc1ccc(F)cc1)c1sccc12 | nt | nt | nt | nt | -4 | nt | nt
CCCCNC(=O)C1c2cc(OC)c(OC)cc2C(=O)N(C)C1c1cccs1 (stereo unspecified) | 3 | 0 | -1 | 2 | -12 | 81* | -15
CCCC(=O)NCCn1ncc2c(=O)n(Cc3cccc(C)c3)cnc21 | nt | nt | nt | nt | -9 | nt | nt
COc1ccc(-n2ncc3c(N4CCCCC4)ncnc32)cc1 | 4 | 0 | -2 | nt | -8 | 86* | 79*
CN(C)c1ccc(CCc2ccc(N)cc2)cc1 | nt | i | -1 | 13 | 10 | 57* | 53*
C=C(C=O)CC1CC(O)[C@]2(C)OC3CC4OC5C[C@]6(C)O[C@]7(C)CCC8OC9C[C@]%10(C)OC%11C(C)=CC(=O)OC%11CC%10OC9C[C@@H](C)C8OC7CC6O[C@]5(C)CC5OC5C4OC3CC2O1 (stereo partly specified) | -2 | i | nt | nt | 0 | 85* | 98*
CC(=O)Nc1ccc(C(=O)NCCNS(=O)(=O)c2ccc(C)s2)cc1 | nt | nt | nt | nt | -9 | nt | nt
Cc1nc2ccccn2c1C(=O)NC1CCCc2ccccc21 (stereo unspecified) | 2 | 3 | -2 | 12 | -2 | 60* | ?
CCNC(=S)Nc1ccc(Cl)cc1 | 0 | 0 | 1 | 10 | -18 | -14 | nt
CC(C)[C@H](NC(=O)c1ccccc1Cl)C(=O)Nc1nc(-c2ccccn2)cs1 | 3 | 0 | 2 | 11 | 8 | -6 | nt
O=C(Nc1ccccn1)c1cc2ccccc2o1 | -4 | -6 | 0 | -7 | -11 | 59* | 57*
CN(C)CCNc1cccc2sc3ccc(O)cc3c(=O)c12 | nt | nt | nt | -37 | nt | nt | nt
O=C1c2ccccc2C(=O)C1c1ccnc2ccccc12 | 3 | i | 2 | -12 | -7 | 58* | 40
Cc1cc(C(=O)N2CC=C(c3ccccc3)CC2)c2ccccc2n1 | nt | -4 | 0 | 19 | 12 | 52* | 74*
O=c1[nH]nc(SCc2nc(-c3ccc(F)cc3)no2)n2nc(-c3cccs3)cc12 | nt | nt | nt | nt | -14 | nt | nt
CC1CN(c2nc(N3CCOCC3)c3cnn(C)c3n2)CC(C)O1 (stereo unspecified) | nt | nt | nt | nt | -13 | nt | nt
Cn1c(-c2ccccc2)cc2onc(-c3ccccc3)c2c1=O | nt | i | -1 | 6 | -8 | 63* | 32
COC(=O)c1ccc2c(c1)c(-c1ccccc1)c(-c1ccccc1)n2C | nt | i | -1 | -3 | -2 | 85* | -27
O=S(=O)(NCCN1CCN(c2ccccc2F)CC1)c1cccc2ccccc12 | nt | nt | nt | nt | -2 | nt | nt
O=C(CN1C(=O)c2ccccc2S1(=O)=O)c1ccc2c(c1)OCCO2 | -7 | 0 | 0 | -8 | 5 | 91* | 93*
